CR mimetic SO = lowers age-related superoxide in aged yeast cells; S. cerevisiae aged cells, superoxide DHE fluorescence; active compounds read low; superoxide response (% of plate mean), % at 10 µM; hit rate 0.18% among 330,000; AID 2690;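 active means superoxide response under a set limit, about three screen SD below normal, cut at about 65% in these data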;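 further: yeast aged for seven days with compound at 30 °C before DHE staining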
LANA-H2B inh = blocks KSHV LANA binding to histone H2A/H2B. Q9QR71. cell-free LANA-H2A/H2B peptide, fluorescence polarization. inhibition, % (test concentration not listed). hit rate 0.6% among 320,000; in the data active means inhibition mostly above about 10%, no sharp cut-off; inactive means mostly below about 6.7%
GLD-1 RNA inh = GLD-1-TGE RNA interaction inhibition (C. elegans); AID 2280; Q17339; hit rate 0.44% among 320,000; inhibition, % at 5.96 µM; purified GLD-1 + fluorescein TGE RNA, fluorescence polarization;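 active means percent inhibition above a per-plate cutoff, the plate mean of test compounds plus 3 SD, cut at about 30% in these data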
MEX-5 binding = C. elegans MEX-5 TCR-2 RNA binding activity; MEX-5/FITC-TCR2 RNA binding, fluorescence polarization; active compounds read low; activity score (negative = inhibition of binding), % at 10 µM; hit rate 0.38% among 300,000;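 active means inhibition past about -25% in most replicates, and total fluorescence under double the plate's negative control median, limit read from the data; inconclusive means replicates evenly split on the limit, or fluorescence at least double controls; inactive means too little inhibition in most replicates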
Bcl-xL primary = inhibitors of human Bcl-xL; Q07817; GST-Bcl-xL / FITC-Bim BH3 peptide fluorescence polarization; inhibition, % at 10.9 µM; hit rate 0.7% among 320,000;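 active means inhibition above the mean of all tested compounds plus 3 SD, cutoff set per campaign, cut at about 30% in these data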;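 further: inhibitors lower millipolarization by displacing the labeled peptide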
Target sequence (Q07817 whole entry, looked up): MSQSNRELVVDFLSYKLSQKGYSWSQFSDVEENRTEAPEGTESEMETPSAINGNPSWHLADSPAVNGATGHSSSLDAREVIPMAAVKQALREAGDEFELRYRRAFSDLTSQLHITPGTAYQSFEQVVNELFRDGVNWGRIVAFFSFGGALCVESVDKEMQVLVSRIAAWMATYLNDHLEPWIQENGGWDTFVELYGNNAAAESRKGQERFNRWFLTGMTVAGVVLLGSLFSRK
MCL1 BIM primary = inhibitors of human MCL1 binding to BIM-BH3 peptide. Q07820. GST-MCL1 / FITC-Bim-BH3 fluorescence polarization. inhibition, % at 10.9 µM. hit rate 0.68% among 320,000. AID 2057;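 active means inhibition above the mean inhibition of all tested compounds plus 3 SD, set per campaign, cut at about 40% in these data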;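 further: higher means more loss of mP so more displacement of Bim peptide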
Bcl-xL conf = Bcl-xL (human) inhibition, MCL1 counter-screen confirmation. shares compounds with MCL1 BIM primary. GST-Bcl-xL / FITC-Bim BH3 peptide FP binding. inhibition, % at 10.9 µM. hit rate 54% among 1,700;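 active means inhibition above a cutoff equal to the mean inhibition of all tested compounds plus 3 SD, cut at about 30% in these data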
MCL1 inh confirm = MCL1-BIM-BH3 interaction inhibition, confirmation | GST-MCL1 / FITC-Bim-BH3 fluorescence polarization | shares compounds with MCL1 BIM primary | hit rate 61% among 1,700 | inhibition, % at 10.9 µM;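 active means inhibition above the average of all tested compounds plus 3 SD, cut at about 40% in these data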
Large screens that a line does not name were inactive (follow-up assays come after a bar, where shown). Hits are enriched below; roughly 1.9% of the tested compounds scored in any of these assays.

O=C(/C=C/c1ccc(Cl)c([N+](=O)[O-])c1)Nc1ccc(N2CCCC2)cc1	MCL1 BIM primary 47.3 | Bcl-xL conf inactive | MCL1 inh confirm 43.2
CCCCn1c(N)c(N(CCOC)C(=O)C2CC(=O)N(c3ccc(CC)cc3)C2)c(=O)[nH]c1=O (stereo unspecified)	none (no result: MEX-5 binding)
O=C(Cn1nnc(-c2ccccc2)n1)N/N=C/c1ccco1	none
COC(=O)c1cccc(NC(=O)CSc2nnc(C3CC3)n2C)c1	none
Cn1c(=O)c(C(=O)NCCc2ccc(Cl)cc2)c(O)c2ccccc21	none
COc1ccc(NC(=O)C2CCC(N3C(=O)C4C5C=CC(C5)C4C3=O)CC2)cc1 (stereo unspecified)	none
Cc1c(NC(=O)C23CC4CC(CC(C)(C4)C2)C3)c(=O)n(-c2ccccc2)n1C	none
Cc1cc(N2CCOCC2)nc(C(C)C)n1	none
O=C(CSc1ccc(-c2ccco2)nn1)c1ccccc1	MCL1 BIM primary 42 | Bcl-xL conf inactive | MCL1 inh confirm inactive
Cc1ccccc1NC(=O)CSc1ccsc1[N+](=O)[O-]	MCL1 BIM primary 67 | Bcl-xL conf 32 | MCL1 inh confirm 90
Cc1ccccc1C1C(C#N)=C2N=C(N)c3c(sc4c3CCCCC4)N2C2=C1C(=O)CCC2 (stereo unspecified)	GLD-1 RNA inh 48.7, Bcl-xL primary 61.4, MCL1 BIM primary 66.9 | Bcl-xL conf 53.5 | MCL1 inh confirm 68.1
Cc1c(Br)c(=O)oc2c(Br)c(O)c(O)cc12	MCL1 BIM primary 68.0 | Bcl-xL conf 35.7 | MCL1 inh confirm 83.9
CC(NS(=O)(=O)OCC(Cl)(Cl)Cl)c1ccc(C(C)(C)C)cc1 (stereo unspecified)	none
CC(C)Cn1c(SCC(=O)Nc2cccnc2Cl)nnc1-c1ccco1	none (no result: MEX-5 binding, Bcl-xL primary, MCL1 BIM primary)
O=c1c2c3c(sc2[nH]c(=S)n1Cc1ccco1)CCC3	MCL1 BIM primary 48.5 | Bcl-xL conf inactive | MCL1 inh confirm 41.2
CN(C)C(CNC(=O)c1cc2ccccc2o1)c1ccco1 (stereo unspecified)	none (no result: MEX-5 binding, Bcl-xL primary, MCL1 BIM primary)
N#Cc1cccc(NC(=O)CSc2ccc3c4c(cccc24)C(=O)c2ccccc2-3)c1	GLD-1 RNA inh 61.3, Bcl-xL primary 72.8, MCL1 BIM primary 75.2 | Bcl-xL conf 185.4 | MCL1 inh confirm 182.6
O=C1CCN2C=Nc3cccc4ccc1c2c34	LANA-H2B inh 113.9, GLD-1 RNA inh 169.2, MEX-5 binding inconclusive, Bcl-xL primary active, MCL1 BIM primary active | Bcl-xL conf 191.8 | MCL1 inh confirm active
COc1cc2c3nnc(-c4ccc(F)cc4)c-3cn(Cc3cccc(F)c3)c2cc1OC	MEX-5 binding inconclusive, Bcl-xL primary 76.5, MCL1 BIM primary 85.0 | Bcl-xL conf 82.2 | MCL1 inh confirm 87.3
Cc1cccc(CS(=O)(=O)Cc2ccc(C(=O)NC3CCCCC3)o2)c1	none
COC(=O)c1ccc(C(=O)Nc2ccc(N)cc2N)cc1	Bcl-xL primary 76.3, MCL1 BIM primary 76.5 | Bcl-xL conf inactive | MCL1 inh confirm inactive
Cc1ccc2c(c1C)NC(C(=O)O)C1CC=CC21 (stereo unspecified)	LANA-H2B inh 27.4, Bcl-xL primary 48.4, MCL1 BIM primary 76.0 | Bcl-xL conf 47.3 | MCL1 inh confirm 88.8
COc1[nH]c(/N=C/c2ccccc2)c(C#N)c1C#N	LANA-H2B inh 44.0, GLD-1 RNA inh 159.1, MEX-5 binding -59.5, Bcl-xL primary 160.3, MCL1 BIM primary 194.0 | Bcl-xL conf 50.1 | MCL1 inh confirm 40.2
O=C(O)C1Sc2[nH]c(=O)sc2C2c3ccc(O)cc3OC(=O)C12 (stereo unspecified)	GLD-1 RNA inh 73.0, MEX-5 binding inconclusive, Bcl-xL primary 66.8, MCL1 BIM primary 82.3 | Bcl-xL conf 45.6 | MCL1 inh confirm 49.1
CC(=O)NN1C(=O)/C(=C\c2ccc(Br)o2)SC1=S	Bcl-xL primary 33.4, MCL1 BIM primary 70.9 | Bcl-xL conf inactive | MCL1 inh confirm inactive
Cc1cccc(C(=O)NNC2=CC(=O)CC(C)(C)C2)c1O	none
CN(CC(=O)N1CCOCC1)S(=O)(=O)c1ccc2ccccc2c1	none
Cc1noc(C)c1CSc1nc2sc(C)c(C)c2c(=O)n1-c1ccccc1	none
